The values that follow come from PubChem BioAssay (NCI).

This is part of a sample that, as a whole, favours compounds with a hit. Of some 83,000 tested, about 20% had one in any assay.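 Step 1: grow cells in 96-well plates. Step 2: add test compound at a single concentration. Step 3: incubate 48 h. Step 4: record percent growth.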 Values without a mark were called inactive. Activity calls are given as the source filed them. The calls were made as follows: active = growth percent below 10; inactive = the rest.

Test systems include T-47D breast; BT-549 breast; MDA-MB-435 melanoma; SW-620 colon; MCF7 breast; HCT-116 colon; HCC-2998 colon; KM12 colon.
What all share (assay): NCI-60 one-dose screen, 48 h (100 = growth as untreated, 0 = no growth, -100 = all killed)
Holding throughout (details): 10 µM unless noted

As for `COc1cc(C2=NN(C(C)=O)C(c3cc(OC)c(OC)c(OC)c3)C2)ccc1O` (configuration not stated), the growth in the assay on T-47D breast was 45.6%; with BT-549 breast, 23.1%; in the assay on MDA-MB-435 melanoma, -76% (active); with SW-620 colon, 12.4%; with MCF7 breast it was 8.15% (active); in the assay on HCT-116 colon, 6.96% (active). In addition, the values for the growth with HCC-2998 colon and in the assay with KM12 colon were -49.3% (active) and 2.51% (active), respectively.

As for `NCCCCCCNc1cc(-c2cccc(OC(F)(F)F)c2)nc2ccc(N3CCCC3)cc12`, the growth in the assay with T-47D breast is -15.4% (active); in the assay with BT-549 breast, 55.7%; with MDA-MB-435 melanoma, -99.8% (active); with SW-620 colon it was -86.3% (active); in the assay with MCF7 breast it was -72.6% (active); in the assay on HCT-116 colon it was -63.3% (active). The growth was -66.5% (active) with HCC-2998 colon and -82.7% (active) with KM12 colon.

Turning to `N#CC1=C(/N=C/c2ccccc2)Oc2c(ccc3ccccc23)C1c1ccc([N+](=O)[O-])cc1` (configuration not stated), the growth is 76.5% in the assay on T-47D breast; 103% in the assay with BT-549 breast; 101% in the assay with MDA-MB-435 melanoma; 93% in the assay on SW-620 colon; 78.4% in the assay on MCF7 breast; 92% with HCT-116 colon. Further, the growth with HCC-2998 colon is 98.3%; in the assay on KM12 colon, 97.6%.

Consider `COc1cc(C=O)ccc1OC1OC(COC(C)=O)C(OC(C)=O)C(OC(C)=O)C1OC(C)=O` (configuration not stated), for which the growth is 92.4% with T-47D breast; 102% with BT-549 breast; 107% in the assay on MDA-MB-435 melanoma; 99.7% with SW-620 colon; 97.3% in the assay with MCF7 breast; 100% in the assay on HCT-116 colon. Further, the growth in the assay on HCC-2998 colon was 108%; in the assay on KM12 colon it was 103%.

For `CC(=O)c1cc2c(N)c(C(=O)Nc3cccc4ccncc34)sc2nc1C`, the growth in the assay with T-47D breast was 97.1%; in the assay with BT-549 breast it was 102%; with MDA-MB-435 melanoma, 6.83% (active); with SW-620 colon it was 101%; in the assay with MCF7 breast it was 83.7%; with HCT-116 colon, 102%. The growth in the assay on HCC-2998 colon is 107%; with KM12 colon it was 101%.

As for `O=S(=O)(NCCNc1nccc(-c2c(-c3cccc(O)c3)nc3occn23)n1)c1ccc(Cl)cc1`, the growth was 91.7% with T-47D breast; 116% in the assay with BT-549 breast; 45.4% with MDA-MB-435 melanoma; 125% with SW-620 colon; 82% in the assay with MCF7 breast; 87.6% with HCT-116 colon. For the same compound, the growth was 135% in the assay with HCC-2998 colon and 91.3% in the assay with KM12 colon.

In the case of `N#Cc1c(NCc2ccccc2I)sc2c1CCCCC2`, the growth was 73.3% in the assay with T-47D breast; 102% with BT-549 breast; 99.9% in the assay with MDA-MB-435 melanoma; 97.2% in the assay with SW-620 colon; 80% with MCF7 breast; 90.3% in the assay with HCT-116 colon. Besides, the growth in the assay on HCC-2998 colon was 113%; in the assay with KM12 colon, 96.6%.

As to `C=C(C)[C@@H]1CC[C@]2(C(=O)N3CCN(C)CC3)CC[C@]3(C)[C@H](CC[C@@H]4[C@@]5(C)C/C(=C/c6cccnc6)C(=O)C(C)(C)[C@@H]5CC[C@]43C)[C@@H]12`, the growth in the assay on T-47D breast was 54.2%; in the assay with BT-549 breast, 83.2%; in the assay on MDA-MB-435 melanoma it was 69.4%; in the assay on SW-620 colon, 48.1%; in the assay with MCF7 breast, 27.2%; in the assay on HCT-116 colon it was 25.3%. The results for the growth with HCC-2998 colon and with KM12 colon were 77.5% and 54.7%, respectively.

For `CCN(CC)c1ccc(/C=N/NC(=O)CSc2nc3ccccc3c(=O)n2CCc2ccc(S(N)(=O)=O)cc2)c(O)c1`, the growth with T-47D breast was 13.9%; in the assay on BT-549 breast it was 45.2%; in the assay with MDA-MB-435 melanoma, 31.9%; in the assay on SW-620 colon it was 27%; with MCF7 breast it was 11.1%; with HCT-116 colon, 10.7%. The growth in the assay with HCC-2998 colon was 35.8%; in the assay with KM12 colon, 19.1%.

In the case of `O=C(CCN1CCCC1)Nc1ccc2c(Nc3ccc(Br)cc3)c3ccccc3nc2c1`, the growth in the assay with T-47D breast is 13.6%; in the assay on BT-549 breast, 47.9%; in the assay on MDA-MB-435 melanoma it was -88% (active); in the assay with SW-620 colon it was -64.8% (active); with MCF7 breast, -66.8% (active); with HCT-116 colon it was -57.6% (active). Also, the growth was -73.4% (active) with HCC-2998 colon and -59.2% (active) in the assay on KM12 colon.

`O=C(O)c1ccc2c(c1)C(=O)N(Cc1ccccc1)C2=O`: the growth was 95.8% with T-47D breast; 98.6% in the assay on BT-549 breast; 106% in the assay with MDA-MB-435 melanoma; 98.6% in the assay with SW-620 colon; 95.3% in the assay with MCF7 breast; 96.8% with HCT-116 colon. For the same compound, the growth with HCC-2998 colon was 99.2%; with KM12 colon, 104%.

Take `COc1ccc(NC(=O)c2cc(NCc3cc(O)ccc3O)ccc2O)cc1`: the growth in the assay on T-47D breast was 68.4%; with BT-549 breast it was 71.8%; with MDA-MB-435 melanoma it was 99.7%; in the assay with SW-620 colon, 100%; in the assay on MCF7 breast, 75.6%; in the assay on HCT-116 colon, 96.9%. For the same compound, the growth in the assay with HCC-2998 colon was 107%; in the assay with KM12 colon, 88.3%.

With `O=C1/C=C/[C@@H](O)[C@@H]2C[C@@H](O)C[C@H]2/C=C/CCC[C@H](CCc2cccc3ccccc23)O1`, the growth in the assay on T-47D breast is 1.52% (active); in the assay with BT-549 breast, 13.5%; in the assay with MDA-MB-435 melanoma, 6.06% (active); with SW-620 colon it was -28% (active); in the assay on MCF7 breast, -30.8% (active); with HCT-116 colon, -63.9% (active). For the same compound, the growth was 3.84% (active) in the assay with HCC-2998 colon and -37.9% (active) in the assay on KM12 colon.

With `CCCCCN1C=C/C(=C\C(=O)N(C)c2ccccc2Br)c2ccccc21`, the growth in the assay on T-47D breast is 77.3%; in the assay with BT-549 breast, 116%; with MDA-MB-435 melanoma, 99.4%; in the assay on SW-620 colon, 97%; in the assay with MCF7 breast, 94.3%; in the assay on HCT-116 colon, 87.2%. The growth was 102% with HCC-2998 colon and 98.4% in the assay on KM12 colon.
